Compounds without any hit were thinned out: in the full panel of roughly 83,000, 20% have a hit.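 The test compound was applied at a single concentration to cells in 96-well plates for 48 hours, and percent growth was recorded.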 Unmarked numbers belong to inactive results. Active and inactive are the calls of the source. Rule for the calls: active = growth percent below 10; inactive = the rest.
Legend:
Assay in all cases: NCI-60 one-dose screen, 48 h (100 = growth as untreated, 0 = no growth, -100 = all killed)
Conditions in all cases: 10 µM unless noted
[1] = system: NCI-H23 lung
[2] = system: NCI-H226 lung
[3] = system: NCI-H322M lung
[4] = system: HOP-62 NSCLC
[5] = system: NCI-H460 lung
[6] = system: HOP-92 NSCLC
[7] = system: NCI-H522 lung
[8] = system: 786-0 renal
[9] = system: COLO 205 colon
[10] = system: DU-145 prostate
[11] = system: K-562 leukemia
[12] = system: MALME-3M melanoma
[13] = system: MDA-MB-231 breast
[14] = system: RXF 393 renal
[15] = system: SF-268 CNS
[16] = system: SF-295 CNS
[17] = system: SF-539 CNS
[18] = system: UACC-257 melanoma
[19] = system: M14 melanoma
[20] = system: A549/ATCC NSCLC

SMILES	growth [1]	growth [2]	growth [3]	growth [4]	growth [5]	growth [6]	growth [7]	growth [8]	growth [9]	growth [10]	growth [11]	growth [12]	growth [13]	growth [14]	growth [15]	growth [16]	growth [17]	growth [18]	growth [19]	growth [20]
O=C(Nc1nc2ccc(F)cc2s1)c1cccnc1Nc1ccc(Cl)cc1	9.97% (active)	44.1%	30.9%	75.6%	9.26% (active)	0.414% (active)	21.1%	56.2%	49.8%	44.3%	5.7% (active)	3.74% (active)	50.7%	59.8%	37.2%	17.4%	50.3%	43%	53.8%	
COC(=O)c1c2c(c(C)[n+]([O-])c1C)C(=O)C(NCc1ccc(Cl)cc1)=CC2=O	59%	92.6%	64.3%	78.2%	51.8%	107%		74%	9.79% (active)	86.6%	28.7%	-75.4% (active)	48.7%	86.6%	76.8%	87.6%	85.3%	17.8%	39.6%	66.9%
Nc1nc(=S)c2ncn(C3OC(COP(=O)(O)O)C(O)C3O)c2[nH]1 (stereo unspecified)	14.5%	32.8%	53.2%	20.1%	8.01% (active)	33.4%		22.9%	24.7%	22.6%	13.7%	39.7%	38.7%	13.9%	28.2%	19.9%	26.2%	36.7%	14.6%	32.9%
COc1ccc(/C(C)=C(/c2ccc(OCCCN(C)C)cc2)c2ccc(OC(=O)Cc3ccccc3)cc2)cc1	76.4%	91.5%	98.3%	83.3%	70.8%	50.5%	57.5%	71.6%	76.1%	94.2%	11.9%	95%	59.7%	67.8%	76%	51.3%	76.1%	82.1%	-19.6% (active)	
COC1=CC(c2ccc[nH]2)=N/C1=C\c1[nH]c(C)c(C(=O)OCc2ccccc2)c1C	-15.7% (active)	-25.2% (active)	-11% (active)	-43.2% (active)	-11.8% (active)	-26.3% (active)		-49.2% (active)	-82% (active)	12.1%	2.63% (active)	-76.7% (active)	-65.1% (active)	-18.1% (active)	0.9% (active)	-79.3% (active)	-63.4% (active)	-57.5% (active)	-73.9% (active)	-26.8% (active)
O=C(/C=C(/C=C/c1cccc2[nH]ccc12)OB(F)F)/C=C/c1cccc2[nH]ccc12	-34.8% (active)	-54.9% (active)	0.979% (active)	-35.7% (active)	0.502% (active)	-27.2% (active)		-60.1% (active)	-70.6% (active)	2.94% (active)	-2.54% (active)	-26.9% (active)	-10.7% (active)	-87.2% (active)	2.01% (active)	-49.5% (active)	-25.8% (active)	-47.3% (active)	-34.2% (active)	-30.9% (active)
O=C(Nc1ccc(-c2nc(N3CCOCC3)c3cccn3n2)cc1)Nc1cccnc1	17.2%	-5.75% (active)	0.902% (active)	-3.37% (active)	7.47% (active)	-22.5% (active)		-12.7% (active)	6.07% (active)	5.28% (active)	15.2%	-29.9% (active)	-0.801% (active)	-30.5% (active)	11.9%	-36.4% (active)	-39.8% (active)	-11.7% (active)	-0.739% (active)	0.989% (active)
Cn1cccc1C(=O)C1C(c2cccc([N+](=O)[O-])c2)C2C3CCCCC3CN2C12C(=O)Nc1ccc(Cl)cc12 (stereo unspecified)	49.3%	41.5%	75.6%	62.3%	37.3%	35%		66.4%	20.6%	38.7%	33.4%	68.1%	55.6%	-16.8% (active)	52.3%	82.3%	77.2%	70.7%	52.4%	29.1%
CN[C@]12CC3(C=CC(=O)C=C3)O[C@@]1(Cc1ccc(OC)cc1)N(C)C(=O)N2	82.8%	22.2%	49.7%	23.9%	98.7%	39.3%	-46.5% (active)	6.84% (active)	19%	85.2%	7.19% (active)	11.2%	76.9%	43.7%	66.4%	103%	12.2%	41%	9.52% (active)	
Cn1ccnc1C(=O)C(=O)Nc1ccc(CC(=O)Nc2ccccc2)cc1	104%	96.4%	102%	107%	102%	103%	99.5%	104%	109%	104%	111%	101%	109%	102%	96.7%	106%	99.4%	110%	104%	
Cc1nc(-c2ccccc2)cc2c(O)c(C(=O)NN)[nH]c(=O)c12	103%	104%	92.7%	107%	106%	85.6%		108%	117%	115%	104%	229%	102%	101%	96.2%	111%	100%	118%	101%	102%
CC(C)c1ccc(COCc2cc(CN3CCCC3)c(O)c3ncccc23)cc1	8.78% (active)	-6.04% (active)	12.2%	2.49% (active)	-40.8% (active)	-5.15% (active)		-15.4% (active)	18.9%	18.6%	3.96% (active)	8.44% (active)	8.36% (active)	3.03% (active)	8.66% (active)	4.84% (active)	-22.1% (active)	-12.8% (active)	-6.21% (active)	7.74% (active)
O=C1NC(=O)c2c1c1c3ccccc3ccc1c1[nH]c3ccc(Br)cc3c21	2.08% (active)	48.9%	21%	22.3%	3.5% (active)	7.3% (active)	20.1%	30.7%	9.33% (active)	22.5%	13.3%	-10.7% (active)	27.5%	11.6%	14%	24.3%	23.1%	51.9%	15.5%	
COc1ccc2c(O)c(/C=C3\N=Nc4ccccc43)oc2c1C[C@@H]1CCNC[C@H]1F	70.2%	58.3%	87.6%	71.4%	11.2%	65.1%		-62.9% (active)	58.2%	78.6%	-37.6% (active)	52.9%	15.4%	80.5%	50.3%	79.2%	-82.9% (active)	77.2%	51.6%	35.8%

— PubChem BioAssay (NCI)
